SMILES strings stand for the structures. This is part of a sample that, as a whole, favours compounds with a hit. Of some 83,000 tested, about 20% had one in any assay.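 Percent growth is the endpoint: 0 to 100 indicates growth inhibition (40 means 60% inhibition), 0 means no net growth, and negative values indicate cell death.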 Unmarked numbers belong to inactive results. Activity calls are given as the source filed them. The calls were made as follows: active = growth percent below 10; inactive = the rest.

The values below come from PubChem BioAssay (NCI).

Among the test systems are HCT-15 colon; HT29 colon; SNB-75 CNS; SNB-19 CNS; U251 CNS; PC-3 prostate; SK-MEL-5 melanoma; UACC-62 melanoma; LOX IMVI melanoma; SK-MEL-28 melanoma.
What all share (assay): NCI-60 one-dose screen, 48 h (100 = growth as untreated, 0 = no growth, -100 = all killed)
Holding throughout (conditions): 10 µM unless noted

Consider `Oc1c(CCl)cc(Cl)cc1Cc1cc(Cl)cc(Cc2cc(Cl)cc(CCl)c2O)c1O`, for which the growth in the test with HCT-15 colon was 12.8%; in the test on HT29 colon, 56.9%; with SNB-75 CNS, 56.8%; in the test on SNB-19 CNS, 27.6%; in the test with U251 CNS it was 31.7%; in the test with PC-3 prostate it was 17.9%. Also, the growth is -1.94% (active) in the test on SK-MEL-5 melanoma, 4.56% (active) in the test with UACC-62 melanoma, 47.7% in the test on LOX IMVI melanoma and 30% with SK-MEL-28 melanoma.
As for `CCN1CCN(c2ccc(NC(=O)Nc3nc4ccc(-c5ccccc5OC)cc4s3)cc2)CC1`, the growth is -83.2% (active) in the test on HCT-15 colon; -92% (active) in the test with HT29 colon; -19.8% (active) in the test on SNB-75 CNS; -82.8% (active) with SNB-19 CNS; -87% (active) with U251 CNS; -83.8% (active) in the test on PC-3 prostate. The growth with SK-MEL-5 melanoma is -98.8% (active); in the test with UACC-62 melanoma, -85.3% (active); with LOX IMVI melanoma, -86.4% (active); in the test on SK-MEL-28 melanoma it was -79.3% (active).
In the case of `NCCN1CCNCC1`, the growth with HCT-15 colon is 100%; in the test with HT29 colon, 98.4%; in the test with SNB-75 CNS it was 92.2%; in the test with SNB-19 CNS, 95.9%; in the test with U251 CNS, 102%; in the test on PC-3 prostate, 92%. Also, the growth was 109% with SK-MEL-5 melanoma, 98.1% in the test on UACC-62 melanoma, 101% with LOX IMVI melanoma and 109% with SK-MEL-28 melanoma.
For the compound `O=CN1N=C(c2ccc(F)cc2)CC1c1cccc(Nc2ccnc3cc(C(F)(F)F)ccc23)c1` (stereo not given), the growth with HCT-15 colon was 58%; in the test with HT29 colon it was 47.8%; in the test on SNB-75 CNS, 92%; in the test with SNB-19 CNS, 63.9%; with U251 CNS it was 53.2%; with PC-3 prostate it was 41.8%. Also, the growth in the test on SK-MEL-5 melanoma is -15.2% (active); in the test on UACC-62 melanoma, 53.4%; in the test with LOX IMVI melanoma, 40.2%; in the test on SK-MEL-28 melanoma it was 82.2%.
For the compound `C(=C\c1cn(-c2ccccc2)nc1-c1ccccc1)/c1nnc(-c2c[nH]c3ccccc23)o1`, the growth with HCT-15 colon is 69%; in the test on HT29 colon it was 39.7%; in the test with SNB-75 CNS it was 17.6%; in the test with SNB-19 CNS, 60.5%; with U251 CNS, 20.9%; in the test on PC-3 prostate, 26%. The growth in the test with SK-MEL-5 melanoma is 59.4%; in the test with UACC-62 melanoma, 95.4%; with LOX IMVI melanoma, 47.6%; in the test with SK-MEL-28 melanoma it was 53.2%.
In the case of `CN(C)C(CNc1oc(-c2cccc3ccccc23)nc1C#N)c1ccco1` (stereo not given), the growth is 79.8% in the test with HCT-15 colon; 72.1% in the test on HT29 colon; 71.5% in the test on SNB-75 CNS; 101% in the test on SNB-19 CNS; 80.4% in the test on U251 CNS; 89.5% with PC-3 prostate. Further, the growth in the test on SK-MEL-5 melanoma was 91.7%; with UACC-62 melanoma it was 91.3%; in the test on LOX IMVI melanoma, 95.8%; with SK-MEL-28 melanoma it was 96.3%.
As to `OCCNc1nc(NCCO)nc(Nc2ccc(C3=NN(c4cc(Cl)cc(Cl)c4)C(c4ccc(Cl)cc4)C3)cc2)n1` (stereo not given), the growth is 5.12% (active) in the test with HCT-15 colon; -46% (active) with HT29 colon; -6.43% (active) in the test with SNB-75 CNS; 15.8% in the test with SNB-19 CNS; -47.8% (active) in the test with U251 CNS; -12.1% (active) in the test on PC-3 prostate. The growth was 24.9% in the test with SK-MEL-5 melanoma, 13.1% in the test on UACC-62 melanoma, -53.4% (active) in the test with LOX IMVI melanoma and -55.8% (active) in the test on SK-MEL-28 melanoma.
Take `COc1ccc(-n2cc(COc3ccc4c5ccnc(C)c5n(CC(C)C)c4c3)nn2)cc1`: the growth in the test with HCT-15 colon was 63.4%; in the test on HT29 colon it was 16%; with SNB-75 CNS it was 61.8%; with SNB-19 CNS, 78.4%; in the test on U251 CNS, 69.9%; in the test on PC-3 prostate it was 55.6%. Besides, the growth is 58.2% in the test on SK-MEL-5 melanoma, 71% with UACC-62 melanoma, 77.3% with LOX IMVI melanoma and 87.4% in the test on SK-MEL-28 melanoma.
Regarding `COc1ccc(/C=C(/C(=O)N2CCN(Cc3ccccc3)CC2)c2cc(OC)c(OC)c(OC)c2)cc1O`, the growth in the test with HCT-15 colon is 59.7%; in the test on HT29 colon it was 95.4%; in the test on SNB-75 CNS, 49.2%; with SNB-19 CNS, 64.8%; in the test on U251 CNS, 66.1%; with PC-3 prostate, 34.8%. The growth in the test on SK-MEL-5 melanoma was 33.3%; in the test with UACC-62 melanoma it was 45%; in the test with LOX IMVI melanoma it was 60.2%; in the test with SK-MEL-28 melanoma, 76.5%.
On to `COc1ccc2c(c1)Oc1nc(N)c(C#N)c(N)c1C2Sc1ccc(SC)cc1` (stereo not given), for which the growth is -10.9% (active) with HCT-15 colon; 17.2% in the test on HT29 colon; 34.2% in the test on SNB-75 CNS; 58.2% in the test on SNB-19 CNS; 13.9% in the test on U251 CNS; 35.9% with PC-3 prostate. Further, the growth with SK-MEL-5 melanoma is 40.8%; in the test on UACC-62 melanoma it was 50.7%; in the test with LOX IMVI melanoma it was -39.2% (active); in the test on SK-MEL-28 melanoma, 32.7%.
`O=C(Nc1ccc(S(=O)(=O)NC2CCCCCC2)cc1)C(c1ccccc1)S(=O)(=O)c1ccc(F)cc1` (stereo not given): the growth in the test with HCT-15 colon is 2.74% (active); with HT29 colon it was -14.1% (active); in the test on SNB-75 CNS it was 3.64% (active); in the test on SNB-19 CNS, 26.2%; in the test on U251 CNS, 12.6%; with PC-3 prostate, 7.69% (active). For the same compound, the growth in the test on SK-MEL-5 melanoma is -36.4% (active); in the test on UACC-62 melanoma, -9.75% (active); with LOX IMVI melanoma it was 5.06% (active); in the test with SK-MEL-28 melanoma it was 1.46% (active).
`O=C(CCCCCCCCC(=O)Nc1cccc(C2=NCCN2)c1)Nc1cccc(C2=NCCN2)c1`: the growth in the test on HCT-15 colon was 102%; in the test with HT29 colon it was 82.3%; in the test on SNB-75 CNS, 110%; with SNB-19 CNS, 102%; with U251 CNS, 91.7%; in the test on PC-3 prostate it was 84.9%. The growth with SK-MEL-5 melanoma is 98.2%; in the test on UACC-62 melanoma, 105%; with LOX IMVI melanoma it was 98.7%; in the test with SK-MEL-28 melanoma it was 92.8%.
For the compound `C=C(C)[C@@H]1CC[C@]2(C(N)=O)CC[C@]3(C)[C@H](CC[C@@H]4[C@@]5(C)CCCNC(C)(C)[C@@H]5CC[C@]43C)[C@@H]12`, the growth in the test on HCT-15 colon was 50.2%; in the test on HT29 colon, 16.4%; in the test with SNB-75 CNS, 76%; in the test on SNB-19 CNS, 87.3%; in the test on U251 CNS, 58.7%; with PC-3 prostate it was 50.3%. The growth is 67.2% in the test with SK-MEL-5 melanoma, 87.4% with UACC-62 melanoma, 76.9% in the test with LOX IMVI melanoma and 85.1% in the test with SK-MEL-28 melanoma.
